From the supplement of paper PMC3334620
Whole data set: some 33,000 sequences, median “E-score (-0.5 to 0.5)” near -0.054, cut for the highest 2% near 0.39. What follows is part of a selection rich in the highest values, with near analogues and random picks from the rest.

Target: Ylr278c (UniProt Q05854)
Test: PBM E-score (8-mer binding enrichment) (E-score (-0.5 to 0.5)); higher = stronger / more preferred TF binding
Conditions: protein concentration: 200 nM; construct: GST-DNA-binding domain
Summary of the method: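 Detection of bound protein used fluorescent anti-GST, with scans normalised by masliner. The proteins were GST-tagged yeast transcription factors applied at about 100-200 nM to universal all-10-mer Agilent arrays made double-stranded by primer extension. Each ungapped eight-base word, pooled with its reverse complement, was scored with an E-score from the Universal PBM Analysis Suite.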

Chain of UniProt Q05854 (Q05854 whole entry): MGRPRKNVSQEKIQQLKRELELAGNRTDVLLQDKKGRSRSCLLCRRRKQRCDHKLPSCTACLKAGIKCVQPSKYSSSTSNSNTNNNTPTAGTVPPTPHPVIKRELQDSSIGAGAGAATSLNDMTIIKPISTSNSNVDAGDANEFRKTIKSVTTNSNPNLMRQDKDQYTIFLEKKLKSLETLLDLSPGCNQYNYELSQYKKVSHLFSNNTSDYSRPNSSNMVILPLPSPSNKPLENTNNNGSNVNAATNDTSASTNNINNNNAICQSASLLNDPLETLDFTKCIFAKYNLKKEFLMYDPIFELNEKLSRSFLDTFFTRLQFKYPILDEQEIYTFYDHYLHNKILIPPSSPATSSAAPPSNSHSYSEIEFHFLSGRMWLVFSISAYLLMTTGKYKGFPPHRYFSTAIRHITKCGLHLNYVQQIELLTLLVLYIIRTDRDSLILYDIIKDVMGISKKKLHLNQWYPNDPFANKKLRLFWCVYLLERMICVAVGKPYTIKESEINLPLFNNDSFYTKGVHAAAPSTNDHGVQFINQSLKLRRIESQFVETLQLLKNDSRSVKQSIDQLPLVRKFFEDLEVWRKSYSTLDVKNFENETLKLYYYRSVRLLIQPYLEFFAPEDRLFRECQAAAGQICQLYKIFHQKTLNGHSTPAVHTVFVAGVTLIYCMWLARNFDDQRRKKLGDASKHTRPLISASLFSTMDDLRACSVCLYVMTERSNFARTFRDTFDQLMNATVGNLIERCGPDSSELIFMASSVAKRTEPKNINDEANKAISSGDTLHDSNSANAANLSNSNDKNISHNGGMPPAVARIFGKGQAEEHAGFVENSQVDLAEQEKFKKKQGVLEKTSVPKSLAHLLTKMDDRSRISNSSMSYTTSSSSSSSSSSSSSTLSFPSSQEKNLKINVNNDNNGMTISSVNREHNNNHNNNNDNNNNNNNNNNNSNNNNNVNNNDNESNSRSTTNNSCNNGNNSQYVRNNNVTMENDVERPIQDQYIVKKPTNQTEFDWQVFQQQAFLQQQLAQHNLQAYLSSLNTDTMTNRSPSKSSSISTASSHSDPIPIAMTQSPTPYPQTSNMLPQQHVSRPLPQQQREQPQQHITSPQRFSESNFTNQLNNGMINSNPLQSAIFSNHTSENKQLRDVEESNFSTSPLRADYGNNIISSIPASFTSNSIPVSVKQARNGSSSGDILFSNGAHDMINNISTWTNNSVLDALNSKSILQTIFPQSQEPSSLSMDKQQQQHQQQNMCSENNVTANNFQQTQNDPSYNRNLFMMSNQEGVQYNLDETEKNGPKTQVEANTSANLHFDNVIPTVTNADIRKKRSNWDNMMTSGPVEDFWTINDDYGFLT

Row | Sequence | PBM E-score
1 | GAGCATTA | -0.111
2 | GCTCGTTA | -0.188
3 | CCCCGGGG | 0.412
4 | TAGATAAA | -0.0204
5 | GAATCCGA | 0.368
6 | AAGCGAAG | -0.0624
7 | CTTTGCCC | -0.139
8 | CTCCGCAG | 0.418
9 | CCCGGAGC | 0.452
10 | TCCCGGGA | 0.398
11 | ATGGAGTA | 0.0152
12 | CTCCTTTA | -0.132
13 | TACGGAAA | 0.3
14 | ATCCCTAA | -0.254
15 | GACCTCCA | 0.0669
16 | ATGCTAGC | 0.00697
17 | ACACCCCG | 0.241
18 | ACGCTCCT | -0.237
19 | CAACCCGG | 0.229
20 | CATGGCCG | 0.224
21 | GGACACCA | 0.0663
22 | AGGAATAC | -0.0793
23 | AAGGAGAC | -0.214
24 | CCTAGCAG | -0.268
25 | GATAGTCA | -0.0752
26 | AATCGGAG | 0.466

Row | Sequence | PBM E-score
27 | GCGGACAC | 0.216
28 | ATGTTAGC | -0.0158
29 | AGTCCGGG | 0.44
30 | CCCAGTCA | -0.242
31 | AAACCTCC | 0.147
32 | CCCCTCAG | -0.124
33 | CGGATATC | 0.366
34 | AATCCGGC | 0.425
35 | CAAGCAGG | 0.00606
36 | AAGTCCAG | -0.0689
37 | GCCGGATA | 0.4
38 | AACTCAGT | -0.15
39 | CGAACTCC | 0.39
40 | CACCGGCG | 0.383
41 | CATTCCTA | -0.212
42 | CGGCGGAA | 0.438
43 | ACGGCGGC | 0.167
44 | AGGCCGAC | 0.324
45 | ACGCCGTC | 0.276
46 | ATCCGGAT | 0.452
47 | CCCATAGG | -0.0984
48 | CACTTCAC | -0.0647
49 | ACGGACTA | 0.315
50 | AACACCGG | 0.411
51 | CCTCTCAA | 0.0673
52 | TACTCCAA | -0.243

Row | Sequence | PBM E-score
53 | ATCAAAAA | 0.0906
54 | CGGCGCCG | 0.461
55 | GTTCAGGA | -0.0137
56 | GCGGACCC | 0.354
57 | GACTATGA | -0.11
58 | GGAGACTA | 0.0463
59 | CGGAGGCC | 0.42
60 | GAGTCGCC | 0.0773
61 | ACTGCCCA | -0.151
62 | GACCCGGC | 0.184
63 | ATGGAGAC | -0.103
64 | ATGGGTTG | -0.114
65 | ACACCGGT | 0.324
66 | GCGGAACA | 0.344
67 | ACTCCAGC | -0.122
68 | AATCGGAT | 0.384
69 | CACCGACC | 0.192
70 | GTCAGGAC | -0.266
71 | ACCTTCTA | -0.186
72 | GCTTTCCA | -0.0584
73 | AACGCCGA | 0.433
74 | AGCCCTTA | -0.232
75 | CTCCGATC | 0.46
76 | AGTCCCCC | -0.261
77 | CCGCCGCC | 0.304
78 | AGTGCGAG | -0.276

Row | Sequence | PBM E-score
79 | ATTCGGCG | 0.286
80 | ACCAGTAA | 0.00819
81 | GAATTGCC | 0.182
82 | CATCGGAA | 0.396
83 | ATGCGCTC | -0.034
84 | ATGGATCG | 0.166
85 | CGCCTAAA | -0.186
86 | GGCGGACC | 0.413
87 | CTCCTCAC | -0.185
88 | TAGTCATA | -0.145
89 | GATCGGGC | 0.184
90 | CCGCCTCC | 0.283
91 | CGGTTGCC | 0.109
92 | CGCCGCAC | 0.222
93 | AATGGGCC | 0.0902
94 | AATGCCGG | 0.421
95 | TGCTCCCA | -0.175
96 | AAACGGAC | 0.197
97 | AAACGCCA | 0.0115
98 | AAACCAGC | 0.0107
99 | ATGCCGGG | 0.336
100 | CGTATCAG | 0.0563
101 | TCCCCGGA | 0.435
102 | ATTATCCC | 0.0767
103 | CTCTCGAA | -0.33
104 | AATGGAAT | 0.0961

Row | Sequence | PBM E-score
105 | CCTCTCCG | 0.333
106 | AGGCGGAT | 0.237
107 | GAAGCGGC | 0.125
108 | AAATCCGC | 0.401
109 | GGCCGACA | 0.248
110 | ACGTGGAT | -0.233
111 | ATACTTGA | -0.345
112 | GACTGGAA | -0.161
113 | ACTGTTCA | -0.122
114 | ATTTGTCA | -0.182
115 | CATCTAAC | -0.0951
116 | ACTATTGC | 0.0531
117 | CGTCCGGC | 0.407
118 | AGGAGCCG | -0.0181
119 | AACTTAGG | -0.156
120 | AGAACGGA | 0.256
121 | AGGAACAG | -0.279
122 | ATGTCTAC | -0.1
123 | CGGCCACG | -0.0321
124 | AATAGATA | -0.126
125 | CAGCTTCC | -0.0366
126 | GTTCGGGA | 0.277
127 | GGACCAAA | 0.187
128 | CGGACAAC | 0.389
129 | TATATCCA | -0.171
130 | GGGACTAA | -0.0466

Row | Sequence | PBM E-score
131 | CGGACATA | 0.454
132 | AGGATGTC | -0.0871
133 | CGACTTAG | -0.168
134 | GGCGGAGA | 0.444
135 | ACGGATTC | 0.246
136 | ATAACTTG | -0.14
137 | AGCGTGGC | -0.0918
138 | AGGAGAAG | -0.151
139 | GAACGATC | 0.041
140 | ACTCATCC | -0.0863
141 | TCCGGCCA | 0.409
142 | CACCCGGA | 0.365
143 | CGACTGAG | -0.181
144 | GAAGACAA | -0.0383
145 | AACAACAC | -0.0906
146 | AGAGTCGC | -0.14
147 | AACCGGGC | 0.0679
148 | CTCCGAAC | 0.457
149 | GCGGGGTA | 0.323
150 | TCACCGAA | 0.178
151 | ATTCAAGG | -0.282
152 | TCATCGGA | 0.408
153 | CGGAAAAA | 0.446
154 | CCGGAGAG | 0.456
155 | CTTTCCGA | 0.354
156 | AAACCGGC | 0.356

Row | Sequence | PBM E-score
157 | CAGATTAC | -0.0164
158 | AGCGGAAT | 0.385
159 | AATCTCCG | 0.484
160 | ACCGGATC | 0.354
161 | TCTGCACA | 0.0219
162 | CCGGGAGC | 0.228
163 | CAGGAGTA | -0.0482
164 | ACGATGAG | -0.0386
165 | ATCTCCGA | 0.478
166 | CCCGCGGA | 0.409
167 | ATTCCGTC | 0.362
168 | GCGGATAA | 0.314
169 | CACGGACC | 0.282
170 | CTTTCGGA | 0.451
171 | AATCCGAT | 0.421
172 | ATACGGAT | 0.256
173 | GTCCGAGA | 0.416
174 | CGGACGGC | 0.313
175 | GGCCCGTA | 0.173
176 | CGCCGGTA | 0.352
177 | ACTCCGAC | 0.481
